Experimental data: PubChem BioAssay (NCI)
This is part of a sample that, as a whole, favours compounds with a hit. Of some 79,000 tested, about 15% had one in any assay. Calls of active or inactive are those of the source. Cut-off read from the data, not from the text of the source: active = growth inhibition above about 70%; inactive = the rest.

What was measured:
[1] = NCI Yeast Anticancer Drug Screen. Data for the rad50 strain (AID 155);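 note: 0% = growth of vehicle-only cultures of the same strain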; conditions: S. cerevisiae rad50 strain growth inhibition; at 50.0 µM; active compounds read high
Method in brief: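 Inhibition values express reduced yeast growth in compound-treated cultures relative to vehicle-treated controls.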

[2] = NCI Yeast Anticancer Drug Screen. Data for the mec2-1 strain (AID 157); conditions: S. cerevisiae mec2-1 strain, at 50.0 µM, active compounds read high
Method in brief: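 Using mec2-1 yeast: add compound, measure growth, express inhibition versus vehicle-treated cultures.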

[3] = NCI Yeast Anticancer Drug Screen. Data for the sgs1 mgt1 strain (AID 161);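 note: 0% = growth of cultures given vehicle only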; conditions: S. cerevisiae sgs1 mgt1 strain, at 50.0 µM, active compounds read high
Method in brief: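 Percent growth inhibition was derived by comparing compound-exposed mutant yeast with vehicle-exposed cultures. The strain carries alterations in DNA damage repair.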

[4] = NCI Yeast Anticancer Drug Screen. Data for the cln2 rad14 strain (AID 165);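 note: 0% = growth equal to vehicle treated cultures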; conditions: S. cerevisiae cln2 rad14 strain, at 50.0 µM, active compounds read high
Method in brief: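 Yeast strain cln2 rad14, bearing defects in cell cycle control and DNA repair, serves as the test system; values reflect growth inhibition compared with vehicle.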

[5] = NCI Yeast Anticancer Drug Screen. Data for the bub3 strain (AID 167); conditions: S. cerevisiae bub3 mutant strain, at 50.0 µM, active compounds read high
Method in brief: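 Steps: expose the mutant yeast strain to compound; grow alongside vehicle-treated cultures; measure growth; express inhibition against the vehicle cultures.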

[6] = NCI Yeast Anticancer Drug Screen. Data for the mlh1 rad18 strain (AID 175); conditions: S. cerevisiae mlh1 rad18 strain growth inhibition; at 50.0 µM; active compounds read high
Method in brief: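 Steps: expose repair-defective yeast to compound; measure growth; express inhibition against vehicle-treated controls.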

Measured: growth inhibition

C=C1CN(C(=O)NCCCl)C1
inactive: [1] 10.6% | [2] 17.4% | [3] 4.15% | [4] -11.3% | [5] 4.1% | [6] -7.8%

C[N+](C)(C)c1ccc2c(c1)CCC/C2=N\N
inactive: [1] 12.8% | [2] 9% | [3] 11.6% | [4] -9.2% | [5] 13.5% | [6] 4.3%

O=C1CSC(c2ccc(Cl)c(Cl)c2)N1c1nncs1 (stereo not drawn)
inactive: [1] -18.7% | [2] 11.8% | [3] 17.1% | [4] 10.4% | [5] 14.7% | [6] 23.4%

Cc1cc(=O)n(Cc2ccccc2)n1-c1ccccc1
inactive: [1] -11% | [2] 12.8% | [3] -0.4% | [4] 9.4% | [5] 1.2% | [6] -17%

COc1ccc(C=Nc2cc([N+](=O)[O-])ccc2O)cc1
inactive: [1] 8.5% | [2] -2.75% | [3] 3.75% | [4] -9.45% | [5] 25.5% | [6] 3%

Cn1c(=O)c2[nH]c(C3CC(=O)CC(c4nc5c([nH]4)c(=O)n(C)c(=O)n5C)N3)nc2n(C)c1=O (stereo not drawn)
inactive: [1] -1.75% | [2] 5.1% | [3] -14.4% | [4] 1.8% | [5] -27.4% | [6] 7.15%

CCOc1ccc(NC(=O)C(=O)CC(=O)c2sc(NNC(C)=O)nc2C)cc1
inactive: [1] -21.1% | [2] 2.95% | [3] 17.5% | [4] 14.4% | [5] 5.4% | [6] -8%

CCCCCCCSSCCCCCCC
inactive: [1] -9.85% | [2] -26.1% | [3] -3.55% | [4] 11.9% | [5] -16% | [6] -0.4%

O=C1C=CC(=O)c2c(Cl)ccc(O)c21
inactive: [1] -16.9% | [2] -30.6% | [3] -20.4% | [4] 10.1% | [5] -20.2% | [6] -8.7%

S=c1cc(S)nc[nH]1
inactive: [1] 29% | [2] 8.3% | [3] 11.9% | [4] 20.9% | [5] 23.9% | [6] 9.45%

CCOc1c(N=Nc2cccc([N+](=O)[O-])c2)c(C)nn1C(N)=S
inactive: [1] -42.2% | [2] -34.1% | [3] -7.85% | [4] -28.9% | [5] -3.35% | [6] -16%

O=C(c1ccc2c(c1)no[n+]2[O-])N(CCO)CCO
active: [4] 92.5%
inactive: [1] 58.8% | [2] 8.45% | [3] 47.1% | [5] 28.4% | [6] 19.9%

CCOP(=O)(OCC)OCCCCn1cnc2c1c(=O)n(C)c(=O)n2C
inactive: [1] -32% | [2] -9.4% | [3] -15.7% | [4] -38% | [5] -2.65% | [6] -3.1%

CC(O)C(c1ccc(N(C)C)cc1)c1ccc(N(C)C)cc1 (stereo not drawn)
inactive: [1] -6.25% | [2] 3.1% | [3] 2.35% | [4] -14.6% | [5] 6.05% | [6] 2.45%

COc1ccccc1OCC(O)CNc1ccc(Cl)cc1C(=O)c1ccccc1 (stereo not drawn)
inactive: [1] 3.25% | [2] 21.5% | [3] -8.8% | [4] -12% | [5] -2.7% | [6] -19.4%

COC(=O)c1cc(CN(C)C)c(O)c(CN(C)C)c1
inactive: [1] -20.3% | [2] -10.8% | [3] -34% | [4] -3.7% | [5] 2% | [6] -29%

CN1CCN(C)c2nc3ccccc3nc21
inactive: [1] 0.2% | [2] 3% | [3] 1.8% | [4] -12.1% | [5] -6.85% | [6] -7.05%

CCCCC(NC(=O)c1cnc2ccccc2n1)C(=O)O (stereo not drawn)
inactive: [1] 22.2% | [2] 14% | [3] 15.3% | [4] 4.6% | [5] 22.3% | [6] 31.6%

CCOC(=O)CC(c1ccccc1)C(C#N)(c1ccccc1)N(C)C (stereo not drawn)
inactive: [1] 27.9% | [2] 19.5% | [3] 40.8% | [4] 18% | [5] 30.4% | [6] 33.5%

CCOc1cc2c(cc1C/C=C/c1ccc(OC)cc1)OCO2
inactive: [1] 26.4% | [2] 12.6% | [3] 37.4% | [4] -0.75% | [5] 41.8% | [6] 5.05%

CCN(CC)CCC(C)C(Cc1cccs1)OC(C)=O (stereo not drawn)
inactive: [1] 4.1% | [2] -3.9% | [3] -2.95% | [4] -39% | [5] 35.2% | [6] 5.6%

O=C(Nc1cccc(Cl)c1)C(=O)C(C(=O)c1ccc2ccccc2c1)C1OC(=O)c2ccccc21 (stereo not drawn)
inactive: [1] 39% | [2] 18.4% | [3] 26.1% | [4] 37.2% | [5] 22.9% | [6] -9.1%

CCCCOC(=O)C1CCCC1=O (stereo not drawn)
inactive: [1] -14.6% | [2] -31.9% | [3] -2.15% | [4] 1.45% | [5] -43.1% | [6] 9.05%

CC(C)(C)NC(=O)NCc1ccc(Cl)c(Cl)c1
inactive: [1] 2.95% | [2] 27.4% | [3] 17.8% | [4] -6.05% | [5] -5.05% | [6] 21.6%

C=C1C(=O)[C@@]23CC1C(O)[C@@H](OC(C)=O)[C@@H]2C1(C)C(OC(C)=O)C[C@@H](OC(C)=O)C(C)(C)[C@@H]1C[C@H]3OC(C)=O (stereo partly drawn)
inactive: [1] 16.1% | [2] 11.9% | [3] 14% | [4] 22.4% | [5] 2.05% | [6] 0.15%

Cc1cc(S(=O)(=O)Nc2n[nH]c(Nc3ccccc3)n2)c(S)cc1Cl
inactive: [1] -3.5% | [2] 9% | [3] -13.8% | [4] 9.6% | [5] 12.9% | [6] 19.6%

CC(c1ccccc1O)C1CCCCC1N=O (stereo not drawn)
inactive: [1] -0.15% | [2] 3% | [3] 16.1% | [4] -48.5% | [5] 15.2% | [6] -4.15%

CCc1[nH]nc(-c2n[nH]c(CC)c2C)c1C
inactive: [1] -66.8% | [2] -24.9% | [3] -20.1% | [4] -26.4% | [5] -13.7% | [6] -9.3%

CN(C)CCO[Si](C)(c1ccccc1)c1ccc(F)cc1 (stereo not drawn)
inactive: [1] 16.6% | [2] -7.95% | [3] 20.6% | [4] -10.1% | [5] 11.8% | [6] 3.95%

CCCCCCN1CCc2c(C)c(C#N)c3nc4ccccc4n3c21
inactive: [1] -8.45% | [2] -8.05% | [3] -0.95% | [4] 10.9% | [5] 19.1% | [6] 21.8%

CCCCCCCCCCCCCCCCCCCCCCOC(=O)CCC(=O)OCCCCCCCCCCCCCCCCCCCCCC
inactive: [1] 17.2% | [2] -44.3% | [3] 17.4% | [4] -0.95% | [5] -10.8% | [6] 5.75%

CC12C=CC(=O)C=C1CCC1C2C(O)CC2(C)/C(=C\CO)CCC12 (stereo not drawn)
inactive: [1] -4.05% | [2] -1.75% | [3] 6.55% | [4] -15.8% | [5] 60.2% | [6] -3.35%

O=Cc1ccc(C=O)cc1
inactive: [1] 22.6% | [2] -3.35% | [3] 26.9% | [4] 11.9% | [5] 14.2% | [6] 32.5%

O=S(=O)(c1ccccc1)N1N=C2c3ccccc3CCC[C@H]2C1c1ccccc1 (stereo partly drawn)
inactive: [1] 51.1% | [2] -16.4% | [3] -12.7% | [4] -49.7% | [5] 4.85% | [6] 4.85%

COC(=O)/C=C(/C)c1ccccc1
inactive: [1] 1.7% | [2] 2.3% | [3] 0.9% | [4] 5.65% | [5] 1.45% | [6] -3.5%

COC(=O)c1ccc(N=NN(C)COC(C)=O)cc1
inactive: [1] 27.4% | [2] 12% | [3] 11.2% | [4] 18.5% | [5] 10.2% | [6] 18.8%

CCOc1ncc(C[n+]2csc(CCO)c2C)c(N)n1
inactive: [1] -4.95% | [2] -8.7% | [3] 8.25% | [4] 0.8% | [5] -19.9% | [6] -5.35%

CC[N+]1(C)CCC(CN2c3ccccc3Sc3ccccc32)C1 (stereo not drawn)
inactive: [1] 31.4% | [2] 22.6% | [3] 38.5% | [4] -2.65% | [5] 6% | [6] 43.3%
